This is part of a sample that, as a whole, favours compounds with a hit. Of some 83,000 tested, about 20% had one in any assay.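 96-well plates, one dose, 48 hours. Percent growth reported; active if below 10.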 The source made the active and inactive calls.
Tests used:
Test in all cases: NCI-60 one-dose screen, 48 h (100 = growth as untreated, 0 = no growth, -100 = all killed)
Conditions in all cases: 10 µM unless noted
SK-MEL-2 melanoma = tested on: SK-MEL-2 melanoma
EKVX NSCLC = tested on: EKVX NSCLC
SN12C renal = tested on: SN12C renal
UO-31 renal = tested on: UO-31 renal
TK-10 renal = tested on: TK-10 renal
ACHN renal = tested on: ACHN renal
CAKI-1 renal = tested on: CAKI-1 renal
A498 renal = tested on: A498 renal
CCRF-CEM leukemia = tested on: CCRF-CEM leukemia
MOLT-4 leukemia = tested on: MOLT-4 leukemia
SR leukemia = tested on: SR leukemia
RPMI-8226 leukemia = tested on: RPMI-8226 leukemia
OVCAR-8 ovarian = tested on: OVCAR-8 ovarian
OVCAR-5 ovarian = tested on: OVCAR-5 ovarian
OVCAR-4 ovarian = tested on: OVCAR-4 ovarian
SK-OV-3 ovarian = tested on: SK-OV-3 ovarian
IGROV1 ovarian = tested on: IGROV1 ovarian
OVCAR-3 ovarian = tested on: OVCAR-3 ovarian
HS 578T breast = tested on: HS 578T breast
NCI/ADR-RES ovarian = tested on: NCI/ADR-RES ovarian

Measured: growth

COc1ccc2c(c1)c(-c1nc(-c3c[nH]c4c(Cl)nccc34)cs1)cn2C
inactive: SK-MEL-2 melanoma 108% | EKVX NSCLC 34.8% | SN12C renal 95.9% | UO-31 renal 90.8% | TK-10 renal 35.7% | ACHN renal 85.4% | CAKI-1 renal 98.7% | A498 renal 94.7% | CCRF-CEM leukemia 93.7% | MOLT-4 leukemia 85% | SR leukemia 32.1% | RPMI-8226 leukemia 78% | OVCAR-8 ovarian 95.1% | OVCAR-5 ovarian 57.4% | OVCAR-4 ovarian 34% | SK-OV-3 ovarian 78.6% | IGROV1 ovarian 56.5% | OVCAR-3 ovarian 47.9% | HS 578T breast 87.6% | NCI/ADR-RES ovarian 95.5%

C/C(=C(\c1ccc(OCCN2CCOCC2)cc1)c1ccc(OC(=O)C2CCCCC2)cc1)c1ccc(Cl)cc1
active: CCRF-CEM leukemia -24.6%
inactive: SK-MEL-2 melanoma 92.6% | EKVX NSCLC 94.1% | SN12C renal 94.7% | UO-31 renal 81.8% | TK-10 renal 96.4% | ACHN renal 104% | CAKI-1 renal 77.9% | A498 renal 92.6% | MOLT-4 leukemia 91.1% | SR leukemia 94.2% | RPMI-8226 leukemia 44.8% | OVCAR-8 ovarian 101% | OVCAR-5 ovarian 95.6% | OVCAR-4 ovarian 111% | SK-OV-3 ovarian 96.6% | IGROV1 ovarian 103% | OVCAR-3 ovarian 97% | HS 578T breast 97.9% | NCI/ADR-RES ovarian 98%

COc1ccccc1/C=C1\COc2ccc(O)cc2C1=O
active: CCRF-CEM leukemia 6.4% | RPMI-8226 leukemia 4.74%
inactive: SK-MEL-2 melanoma 93.5% | EKVX NSCLC 102% | SN12C renal 72% | UO-31 renal 74.6% | TK-10 renal 93.3% | ACHN renal 57.8% | CAKI-1 renal 68.1% | A498 renal 109% | MOLT-4 leukemia 21% | SR leukemia 11.5% | OVCAR-8 ovarian 49.4% | OVCAR-5 ovarian 103% | OVCAR-4 ovarian 81.2% | SK-OV-3 ovarian 99.1% | IGROV1 ovarian 84.7% | OVCAR-3 ovarian 76.2% | HS 578T breast 83.5% | NCI/ADR-RES ovarian 38.1%

COc1ccc2c(c1)c(C(=O)c1nc(-c3cn(C)c4ccccc34)no1)cn2C
inactive: SK-MEL-2 melanoma 101% | EKVX NSCLC 103% | SN12C renal 89.5% | UO-31 renal 77.2% | TK-10 renal 91.7% | ACHN renal 95.9% | CAKI-1 renal 94.1% | A498 renal 87.7% | CCRF-CEM leukemia 87.9% | MOLT-4 leukemia 94.2% | SR leukemia 44.7% | RPMI-8226 leukemia 93.6% | OVCAR-8 ovarian 97.9% | OVCAR-5 ovarian 107% | OVCAR-4 ovarian 95.8% | SK-OV-3 ovarian 84.5% | IGROV1 ovarian 86.5% | OVCAR-3 ovarian 109% | HS 578T breast 88.2% | NCI/ADR-RES ovarian 94.3%

O=C1C(N2CCOCC2)=C(I)C(=O)c2ncccc21
inactive: SK-MEL-2 melanoma 91.1% | EKVX NSCLC 89.3% | SN12C renal 60.6% | UO-31 renal 54.3% | TK-10 renal 111% | ACHN renal 58.7% | CAKI-1 renal 76.1% | A498 renal 102% | CCRF-CEM leukemia 62.4% | MOLT-4 leukemia 50.5% | SR leukemia 19.2% | RPMI-8226 leukemia 91.2% | OVCAR-8 ovarian 69.5% | OVCAR-5 ovarian 97.8% | OVCAR-4 ovarian 59% | SK-OV-3 ovarian 79.3% | IGROV1 ovarian 54.5% | OVCAR-3 ovarian 69.8% | HS 578T breast 65.1% | NCI/ADR-RES ovarian 75.4%

COc1ccc(Oc2nc(Nc3ccc(N4CCOCC4)cc3)ncc2NC(=O)c2cccc(C(F)(F)F)c2)cc1
inactive: SK-MEL-2 melanoma 97.2% | EKVX NSCLC 81.3% | SN12C renal 85.8% | UO-31 renal 71.2% | TK-10 renal 93% | ACHN renal 79.9% | CAKI-1 renal 88.9% | A498 renal 63.4% | CCRF-CEM leukemia 49.9% | MOLT-4 leukemia 43.7% | SR leukemia 35.7% | RPMI-8226 leukemia 59.8% | OVCAR-8 ovarian 78.5% | OVCAR-5 ovarian 111% | OVCAR-4 ovarian 96.4% | SK-OV-3 ovarian 85.7% | IGROV1 ovarian 88.5% | OVCAR-3 ovarian 82.7% | HS 578T breast 91.4% | NCI/ADR-RES ovarian 79.7%

COc1cc(-c2nc3occn3c2-c2ccnc(NCCCNS(=O)(=O)c3ccc(O)cc3)n2)ccc1F
inactive: SK-MEL-2 melanoma 28.4% | EKVX NSCLC 104% | SN12C renal 95.8% | UO-31 renal 105% | TK-10 renal 133% | ACHN renal 86.3% | CAKI-1 renal 92.6% | A498 renal 104% | CCRF-CEM leukemia 75.4% | MOLT-4 leukemia 101% | SR leukemia 74.2% | RPMI-8226 leukemia 97% | OVCAR-8 ovarian 98.4% | OVCAR-5 ovarian 138% | OVCAR-4 ovarian 129% | SK-OV-3 ovarian 82.4% | IGROV1 ovarian 97.8% | OVCAR-3 ovarian 117% | HS 578T breast 93% | NCI/ADR-RES ovarian 104%

COc1ccc(-c2nc(Cl)c3c(C)nn(-c4ccc(F)cc4)c3n2)cc1
inactive: SK-MEL-2 melanoma 91.9% | EKVX NSCLC 111% | SN12C renal 99% | UO-31 renal 97.3% | TK-10 renal 98% | ACHN renal 106% | CAKI-1 renal 107% | A498 renal 101% | CCRF-CEM leukemia 102% | MOLT-4 leukemia 103% | SR leukemia 103% | RPMI-8226 leukemia 102% | OVCAR-8 ovarian 99.2% | OVCAR-5 ovarian 110% | OVCAR-4 ovarian 107% | SK-OV-3 ovarian 102% | IGROV1 ovarian 109% | OVCAR-3 ovarian 106% | HS 578T breast 103% | NCI/ADR-RES ovarian 112%

C=CCNC(=O)Cc1c(-c2ccc(OC)cc2)oc2c(OC)c3c(c(OC)c12)OCO3
inactive: SK-MEL-2 melanoma 108% | EKVX NSCLC 107% | SN12C renal 94.6% | UO-31 renal 80.8% | TK-10 renal 110% | ACHN renal 104% | CAKI-1 renal 87.8% | A498 renal 55% | CCRF-CEM leukemia 94.1% | MOLT-4 leukemia 99.7% | SR leukemia 97.4% | RPMI-8226 leukemia 97.5% | OVCAR-8 ovarian 95.9% | OVCAR-5 ovarian 101% | OVCAR-4 ovarian 102% | SK-OV-3 ovarian 110% | IGROV1 ovarian 82.3% | OVCAR-3 ovarian 118% | HS 578T breast 103% | NCI/ADR-RES ovarian 98.2%

O=C1c2cccc3cccc(c23)C(=O)N1N1C(=O)c2cccc3c(N4CCNCC4)ccc(c23)C1=O
active: SR leukemia -6.4%
inactive: SK-MEL-2 melanoma 101% | EKVX NSCLC 97.9% | SN12C renal 89.8% | UO-31 renal 71.6% | TK-10 renal 113% | ACHN renal 87.8% | CAKI-1 renal 92.4% | A498 renal 75.1% | CCRF-CEM leukemia 19.5% | MOLT-4 leukemia 61.5% | RPMI-8226 leukemia 68.8% | OVCAR-8 ovarian 82.6% | OVCAR-5 ovarian 121% | OVCAR-4 ovarian 116% | SK-OV-3 ovarian 104% | IGROV1 ovarian 91.2% | OVCAR-3 ovarian 101% | HS 578T breast 85.9% | NCI/ADR-RES ovarian 82.6%

CCOC(=O)c1nnn(Cc2cc(=O)oc3c2ccc2ccccc23)c1C
inactive: SK-MEL-2 melanoma 110% | EKVX NSCLC 105% | SN12C renal 96.7% | UO-31 renal 77.3% | TK-10 renal 101% | ACHN renal 97.9% | CAKI-1 renal 98% | A498 renal 108% | CCRF-CEM leukemia 88.2% | MOLT-4 leukemia 108% | SR leukemia 97.6% | RPMI-8226 leukemia 103% | OVCAR-8 ovarian 98.1% | OVCAR-5 ovarian 102% | OVCAR-4 ovarian 97.6% | SK-OV-3 ovarian 104% | IGROV1 ovarian 110% | OVCAR-3 ovarian 103% | HS 578T breast 100% | NCI/ADR-RES ovarian 108%

CCOC(=O)c1cnn(CC(O)CC)c1NC(=O)NCc1ccccc1C(F)(F)F (stereo not given)
inactive: SK-MEL-2 melanoma 87.3% | EKVX NSCLC 91.8% | SN12C renal 101% | UO-31 renal 77.6% | TK-10 renal 101% | ACHN renal 102% | CAKI-1 renal 77.6% | A498 renal 105% | CCRF-CEM leukemia 84.9% | MOLT-4 leukemia 87.2% | SR leukemia 114% | RPMI-8226 leukemia 81% | OVCAR-8 ovarian 102% | OVCAR-5 ovarian 103% | OVCAR-4 ovarian 106% | SK-OV-3 ovarian 91.4% | IGROV1 ovarian 94.9% | OVCAR-3 ovarian 107% | HS 578T breast 109% | NCI/ADR-RES ovarian 95.4%

CCCCCCCCCCCCCCCCCCOc1cccc(CC(=O)OCC[N+](CC)(CC)CC)c1
inactive: SK-MEL-2 melanoma 84% | EKVX NSCLC 77.7% | SN12C renal 42.8% | UO-31 renal 86.4% | TK-10 renal 67.5% | ACHN renal 90% | CAKI-1 renal 62.7% | A498 renal 89.3% | CCRF-CEM leukemia 32.5% | MOLT-4 leukemia 72% | SR leukemia 53% | RPMI-8226 leukemia 35.4% | OVCAR-8 ovarian 41.4% | OVCAR-5 ovarian 71.3% | OVCAR-4 ovarian 27.6% | SK-OV-3 ovarian 103% | IGROV1 ovarian 37.1% | OVCAR-3 ovarian 77.7% | HS 578T breast 60.8% | NCI/ADR-RES ovarian 103%

COc1cc(/C=C2\CCC/C(=C\c3cc(CN4CCCC4)c(O)c(OC)c3)C2=O)cc(CN2CCCC2)c1O
inactive: SK-MEL-2 melanoma 82.6% | EKVX NSCLC 32.4% | SN12C renal 30.3% | UO-31 renal 47.4% | TK-10 renal 70.1% | ACHN renal 48.2% | CAKI-1 renal 55.2% | A498 renal 85.3% | CCRF-CEM leukemia 17.6% | RPMI-8226 leukemia 14.2% | OVCAR-5 ovarian 39.9% | OVCAR-4 ovarian 47.1% | SK-OV-3 ovarian 102% | IGROV1 ovarian 52.7% | HS 578T breast 63.7% | NCI/ADR-RES ovarian 59.8%
active: MOLT-4 leukemia 4.58% | SR leukemia 8% | OVCAR-8 ovarian 8.24% | OVCAR-3 ovarian 6.05%

N=C(N)c1ccc(-c2ccc(-c3ccc(Cl)c(Cl)c3)s2)cc1
inactive: SK-MEL-2 melanoma 107% | EKVX NSCLC 72.4% | SN12C renal 14.3% | UO-31 renal 54% | TK-10 renal 109% | A498 renal 86.7% | OVCAR-5 ovarian 15.2% | SK-OV-3 ovarian 94.6% | HS 578T breast 94% | NCI/ADR-RES ovarian 83.5%
active: ACHN renal -62.7% | CAKI-1 renal -69% | CCRF-CEM leukemia 1.96% | MOLT-4 leukemia -14.9% | SR leukemia 5.08% | RPMI-8226 leukemia -15.6% | OVCAR-8 ovarian -17% | OVCAR-4 ovarian -16.2% | IGROV1 ovarian -49.5% | OVCAR-3 ovarian -87.9%
